Results from PubChem BioAssay (NCATS).
Records with an inconclusive call do not appear. Unmarked numbers belong to inactive results. The source made the active and inactive calls. Calls come from the whole dose curve; as a rule, active = well fitted activation curve with a large enough effect in the signal ratio; inconclusive = small, poorly fitted or top-dose-only effect, or effect the other way, or a change in a side signal; inactive = flat fitted curve, though single readings scatter; the % refers to the signal ratio.

assay: qHTS assay for small molecule agonists of the antioxidant response element (ARE) signaling pathway (AID 651741); conditions: HepG2 ARE-bla reporter, beta-lactamase FRET ratio, 16 h; series mostly up to 96 µM; activation: at the top concentration; for activation: % of control where 0% means no effect
Source text: National Center for Advancing Translational Sciences [NCATS]
NIH Chemical Genomics Center [NCGC]
U.S. Environmental Protection Agency [EPA]
National Institutes of Environmental Health Sciences [NIEHS]
National Toxicology Program [NTP]
Oxidative stress has been implicated in the pathogenesis of a variety of diseases ranging from cancer to neurodegeneration. The antioxidant response element (ARE) signaling pathway plays an important role in the amelioration of oxidative stress. The CellSensor ARE-bla HepG2 cell line (Invitrogen) can be used for analyzing the Nrf2/antioxidant response signaling pathway. Nrf2 (NF-E2-related factor 2) and Nrf1 are transcription factors that bind to AREs and activate these genes. The CellSensor ARE-bla Hep G2 cell line contains a beta-lactamase reporter gene under control of the Antioxidant Response Element (ARE) stably integrated into HepG2 cells. The activation of the report gene under culture conditions can be detected by fluorescence intensity. This cell line can be used to screen chemicals in a 1536-well plate format and to identify agonists that induce oxidative stress.
The ARE-bla cells were dispensed at 2,000 cells/5 ul/well in 1536-well black wall/clear bottom plates using a Multidrop dispenser. After the assay plates were incubated at a 37 C/5% CO2 incubator for 5 hours, 23 nL of compounds dissolved in DMSO, positive controls or DMSO only was transferred to the assay plate by a pin tool. The plates were incubated at 37 C for 16 hours. After 1 uL of LiveBLAzer B/G FRET substrate was added using a Flying Reagent Dispenser, the plates were incubated at room temperature for 2 hours, and fluorescence intensity was measured by an Envision plate reader.
Potency is the fitted concentration of half-maximal effect.

Row | Structure (SMILES) | activation [%] | Potency
1 | O=C(O)c1cccc(C(=O)O)c1 | -7.41 | –
2 | CCCCC(CC)COC(=O)/C=C\C(=O)OCC(CC)CCCC (stereo not given) | – | 30.6 µM (active)
3 | Cc1cc(Cc2cc(C)cc(C(C)(C)C)c2O)c(O)c(C(C)(C)C)c1 | – | 48.6 µM (active)
4 | CCN(Cc1cccc(S(=O)(=O)O)c1)c1ccc(C(=C2C=CC(=[N+](CC)Cc3cccc(S(=O)(=O)[O-])c3)C=C2)c2ccccc2)cc1 | – | 54.5 µM (active)
5 | Cc1ccc2c(c1)C(=O)OC2=O | 3.66 | –
6 | CCCCCCCCCCCCc1ccccc1 | 5.11 | –
7 | CCSC(=O)N(CC(C)C)CC(C)C | 7.32 | –
8 | Cc1ccc(Cl)cc1Cl | 3.22 | –
9 | CCC(O)OCCCOC (stereo not given) | -1.28 | –
10 | CC(C)Nc1nc(N)nc(Cl)n1 | 5.67 | –
11 | CCCCCCCC(=O)Oc1c(Br)cc(C#N)cc1Br | – | 61.1 µM (active)
12 | CO[Si](CCCOCC1CO1)(OC)OC (stereo not given) | 8.91 | –
13 | C=C(C)C(=O)OCCOCCOCCOC(=O)C(=C)C | 9.84 | –
14 | C=CC(=O)NC(C)(C)CS(=O)(=O)O | – | inactive
15 | O=S(c1ccc(Cl)cc1)c1cc(Cl)c(Cl)cc1Cl (stereo not given) | – | 54.5 µM (active)
16 | O=C(O)CCCCCCCCCCC(=O)O | 4.99 | –
17 | CCCCCCCCCCCCCc1ccccc1 | -2.81 | –
18 | CCCOC(=O)NCCCN(C)C | -2.38 | –
19 | COC(=O)C1CCC(C(=O)OC)CC1 (stereo not given) | 5.61 | –
20 | CCCCC(CC)C(=O)OCCOCCOCCOC(=O)C(CC)CCCC (stereo not given) | 2.55 | –

Row | Structure (SMILES) | activation [%] | Potency
21 | CCc1c(C(=O)O)c(=O)cnn1-c1ccc(Cl)cc1 | 3.24 | –
22 | Cc1ccc(C(C)(C)C)c(O)c1 | 0.0539 | –
23 | C/C=C/C=C/CCCCCCCO | 0.722 | –
24 | CCOC(=O)CC(O)(CC(=O)OCC)C(=O)OCC | 9.84 | –
25 | Oc1ccc(Nc2ccccc2)cc1 | – | 24.3 µM (active)
26 | O=C=NCCCCCCN=C=O | -4.26 | –
27 | CCCCCCCCCCCCCCCCN(C)C | 7.57 | –
28 | Nc1cc(Cl)c(O)c(Cl)c1 | – | 12.2 µM (active)
29 | CCC(C)(C)C1CCC(O)CC1 (stereo not given) | 4.82 | –
30 | O=C(O)CN(CCO)CCN(CC(=O)O)CC(=O)O | 7.08 | –
31 | CCCCCCCCCCCCCCCCCC#N | 9.52 | –
32 | O=S(=O)(O)c1ccc(N=Nc2c(O)ccc3cc(S(=O)(=O)O)ccc23)cc1 | 0.461 | –
33 | CN(C)Cc1cc(CN(C)C)c(O)c(CN(C)C)c1 | -3.33 | –
34 | NCCCCCCCCCCC(=O)O | 8.57 | –
35 | CCCCOC(=O)[C@@H](C)Oc1ccc(Oc2ccc(C(F)(F)F)cn2)cc1 | 5.15 | –
36 | CCCCN(CCCC)CCCC | -1.27 | –
37 | C=C[Si](OCCOC)(OCCOC)OCCOC | 2.75 | –
38 | Nc1ccc(Nc2ccccc2)cc1 | – | 30.6 µM (active)
39 | COC(=O)c1ccccc1C(=O)O | 3.03 | –
40 | c1cc2ccc3ccc4ccc5cccc6c(c1)c2c3c4c56 | – | 21.7 µM (active)
